Here are results for nine sequences from article PMC8384837, “Expanding the binding specificity for RNA recognition by a PUF domain”.

Holding throughout (experiment): yeast three-hybrid, YBZ-1, SC-Leu-His + 0.5 mM 3-AT, 4 days
Conditions in all cases: tags: N-Gal4 AD-HA kept; label: inside an RPR1-promoter hybrid RNA with tandem MS2 sites; ssRNA

The target of one experiment is PUM1 PUF domain R8-GWH (Homo sapiens, UniProt Q14671 828-1176, N1122G;Y1123W;Q1126H). In a few lines: (§1)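 The interaction score is the log change in how often each variant appears, from input to selection. Frequencies came from PCR-amplified, Illumina-sequenced repeat regions of Pumilio-1 PUF domain libraries grown in strain YBZ-1 (LexA–MS2 coat fusion, HIS3 reporter) alongside matching RNA elements. Input plates were SC-Leu and selection plates were SC-Leu-His + 0.5 mM 3-AT, each for four days, and the log2 calculation used a pseudocount of 1 where a variant was absent.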

A further experiment concerns the target PUM1 PUF domain R1-KWV (Homo sapiens, UniProt Q14671 828-1176, S863K;R864W;Q867V). In a few lines:
as §1

For another experiment, the target named is T1, PUM1 PUF domain R6-QWL (Homo sapiens, UniProt Q14671 828-1176, N1043Q;Y1044W;Q1047L).
T1 sequence: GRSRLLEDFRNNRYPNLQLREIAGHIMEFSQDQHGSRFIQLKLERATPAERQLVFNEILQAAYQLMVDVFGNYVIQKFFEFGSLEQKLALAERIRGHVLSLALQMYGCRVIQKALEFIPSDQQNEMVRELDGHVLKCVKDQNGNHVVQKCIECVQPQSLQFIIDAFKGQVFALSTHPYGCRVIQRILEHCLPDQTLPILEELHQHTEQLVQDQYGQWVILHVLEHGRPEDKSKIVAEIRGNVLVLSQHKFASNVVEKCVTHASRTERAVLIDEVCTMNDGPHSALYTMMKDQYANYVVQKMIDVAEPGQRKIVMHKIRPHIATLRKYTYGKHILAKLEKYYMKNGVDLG
In a few lines:
as §1

The target in the next experiment is PUM1 PUF domain R2-RKQ (Homo sapiens, UniProt Q14671 828-1176, N899R;Y900K). The gist of the method: as §1
Another experiment has as its target PUM1 PUF domain R5-KQW (Homo sapiens, UniProt Q14671 828-1176, C1007K;R1008Q;Q1011W). The gist of the method:
as §1

In the next experiment the target is PUM1 PUF domain R5-QAR (Homo sapiens, UniProt Q14671 828-1176, C1007Q;R1008A;Q1011R). The gist of the method: as §1
A further experiment addresses PUM1 PUF domain R5-WWQ (Homo sapiens, UniProt Q14671 828-1176, C1007W;R1008W). In a few lines: as §1
The next experiment addresses PUM1 PUF domain R5-EWD (Homo sapiens, UniProt Q14671 828-1176, C1007E;R1008W;Q1011D). In a few lines: as §1
In the next experiment the target is PUM1 PUF domain R5-PHR (Homo sapiens, UniProt Q14671 828-1176, C1007P;R1008H;Q1011R). In a few lines:
as §1

In another experiment the target is PUM1 PUF domain R4-RMS (Homo sapiens, UniProt Q14671 828-1176, N971R;H972M;Q975S). In a few lines:
as §1

“GGCUAGAACUAGUGGAUCCCCCGGCGCCCGGCGGCUCGAGCCCGGGUAAGCGUAAAUAGUCUGCAUGCCGCCGGGCGCCAUGCCUGCAGGUCGACUCUAGAAAACAUG”: the binding signal in the experiment with PUM1 PUF domain R8-GWH is 3.5 log2 enrichment (interaction score).
In the case of “GGCUAGAACUAGUGGAUCCCCCGGCGCCCGGCGGCUCGAGCCCGGGUAAGUGUAAAUCGUCUGCAUGCCGCCGGGCGCCAUGCCUGCAGGUCGACUCUAGAAAACAUG”, in the experiment with PUM1 PUF domain R1-KWV, the binding signal was 5.68 log2 enrichment (interaction score).
On the same count and under the same terms, the value for “GGCUAGAACUAGUGGAUCCCCCGGCGCCCGGCGGCUCGAGCCCGGGUAAGUGUAAAUGGUCUGCAUGCCGCCGGGCGCCAUGCCUGCAGGUCGACUCUAGAAAACAUG” was 0.79 log2 enrichment (interaction score).
For the sequence “GGCUAGAACUAGUGGAUCCCCCGGCGCCCGGCGGCUCGAGCCCGGGUAAGUGAAAAUAGUCUGCAUGCCGCCGGGCGCCAUGCCUGCAGGUCGACUCUAGAAAACAUG”, the binding signal in the experiment with PUM1 PUF domain R6-QWL is 4.43 log2 enrichment (interaction score).
On to “GGCUAGAACUAGUGGAUCCCCCGGCGCCCGGCGGCUCGAGCCCGGGUAAGUGUAAAGAGUCUGCAUGCCGCCGGGCGCCAUGCCUGCAGGUCGACUCUAGAAAACAUG”, for which, in the experiment with PUM1 PUF domain R2-RKQ, the binding signal was 2.92 log2 enrichment (interaction score).
In the case of “GGCUAGAACUAGUGGAUCCCCCGGCGCCCGGCGGCUCGAGCCCGGGUAAGUGUCAAUAGUCUGCAUGCCGCCGGGCGCCAUGCCUGCAGGUCGACUCUAGAAAACAUG”, the figures for the binding signal with PUM1 PUF domain R5-KQW and in the experiment with PUM1 PUF domain R5-QAR were 4.59 log2 enrichment (interaction score) and 4.51 log2 enrichment (interaction score), respectively.
“GGCUAGAACUAGUGGAUCCCCCGGCGCCCGGCGGCUCGAGCCCGGGUAAGUGUGAAUAGUCUGCAUGCCGCCGGGCGCCAUGCCUGCAGGUCGACUCUAGAAAACAUG”: the binding signal is 2.01 log2 enrichment (interaction score) with PUM1 PUF domain R5-WWQ and 2.28 log2 enrichment (interaction score) in the experiment with PUM1 PUF domain R5-EWD.
As for “GGCUAGAACUAGUGGAUCCCCCGGCGCCCGGCGGCUCGAGCCCGGGUAAGUGUAAAUAGUCUGCAUGCCGCCGGGCGCCAUGCCUGCAGGUCGACUCUAGAAAACAUG”, the values for the binding signal in the experiment with PUM1 PUF domain R5-PHR and with PUM1 PUF domain R4-RMS were 2.42 log2 enrichment (interaction score) and 4.65 log2 enrichment (interaction score), respectively.
With “GGCUAGAACUAGUGGAUCCCCCGGCGCCCGGCGGCUCGAGCCCGGGUAAGUGUUAAUAGUCUGCAUGCCGCCGGGCGCCAUGCCUGCAGGUCGACUCUAGAAAACAUG”, the binding signal is 2.43 log2 enrichment (interaction score) in the experiment with PUM1 PUF domain R5-KQW, 2.93 log2 enrichment (interaction score) in the experiment with PUM1 PUF domain R5-WWQ and 3.17 log2 enrichment (interaction score) with PUM1 PUF domain R5-QAR.
